10 molecules from PubChem BioAssay (NCATS) can be followed below.

Several values for one entry are separate records, joined by “and”; a condition that tells them apart may be missing. Equal entries are not always repeated. Values without a mark were called inactive. Inconclusive results are not listed. Activity calls are given as the source filed them. Unless noted, calls come from the whole dose curve; as a rule, active = well fitted curve in the direction sought with a large enough effect; inconclusive = small, poorly fitted or top-dose-only effect, or another doubt; inactive = no such curve, though single readings can be large; an effect the other way counts as inactive or inconclusive.

Test [1] in a line: qHTS Screen of the MIPE 4.0 Collection Against Ewings Sarcoma (TC32) (AID 1259256). Note: nearly all actives have a fitted effect of over 45% in size. Note: potency is the fitted concentration of half-maximal effect. In outline: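 CellTiter-Glo luminescence after 48 h compound exposure (titration) gave viability; percent activity used DMSO-treated cells as no inhibition and medium-only wells as full inhibition. Cells grown in RPMI/5% FBS, dosed 4 h post-seeding.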
(In general: Quantitative high-throughput screening tests each substance at several concentrations.)

Test [2] can be described thus: qHTS assay to identify small molecule inhibitors of chordoma cells - UCH-1 (AID 1259355). Note: nearly all actives have a fitted effect of over 55% in size. Note: potency is the fitted concentration of half-maximal effect; series mostly up to about 46 µM. In outline: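 Seed 800 cells per well; incubate overnight at 37 C, 5% CO2. Add test compounds (15 concentrations), then the auranofin–topoisomerase-agent combination. Incubate 48hr, add CellTiter-Glo, wait 30min, read luminescence.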
A short description of test [3]: qHTS assay to identify small molecule inhibitors of chordoma cells - UCH-2 (AID 1259356). Note: series mostly up to about 46 µM.
Test [4] is described as follows: P-glycoprotein substrates identified in KB-8-5-11 adenocarcinoma cell line, qHTS therapeutic library screen (AID 1346987). Note: nearly all actives have a fitted effect of over 65% in size. Note: potency is the fitted concentration of half-maximal effect. The method, boiled down: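 KB-8-5-11, a colchicine-selected P-gp-overexpressing KB-3-1 subline, was grown without colchicine for the assay. Cells were seeded at 500 cells/well, dosed in concentration-response and incubated 72 h at 37 degree C, 5% CO2. Viability was read by CellTiter-Glo luminescence.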

Test [5] in a line: Natriuretic polypeptide receptor (hNpr1) antagonism - Pilot counterscreen GloSensor control cell line (AID 1347045; calls by dose curve; note: series mostly up to about 38 µM). The method, boiled down: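 HEK293 cGMP GloSensor cells preloaded 2 h with 2% GloSensor reagent, then compound 30 min before baseline luminescence read. Stimulated with 50 uM sodium nitroprusside, 20 min at room temperature, then read again; counterscreen for Npr1 antagonism.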

For test [6], the target named is Atrial natriuretic peptide receptor 1 (Homo sapiens) (UniProt P16066). Kind of test: Natriuretic polypeptide receptor (hNpr1) antagonism - Pilot screen (AID 1347049; calls by dose curve;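 note: agonist-evoked cGMP luminescence read 20 min after hNppA addition; series mostly up to about 58 µM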). The method, boiled down: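 Readout is cGMP-driven firefly luciferase luminescence in HEK293 cells carrying hNpr1 and a PDE5-domain GloSensor, read before and 20 min after 0.1 nM hNppA stimulation. Cells had 2% substrate reagent for 2 h and test compound for 30 min.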

For test [7], the target named is Atrial natriuretic peptide receptor 2 (Homo sapiens) (UniProt P20594). Kind of test: Natriuretic polypeptide receptor (hNpr2) antagonism - Pilot subtype selectivity assay (AID 1347050; calls by dose curve). The method, boiled down: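 Pilot selectivity screen against hNpr2: HEK293 cGMP-sensor cells are treated with LOPAC1280 compounds, then with hNppC peptide at 1 nM final. The cGMP-driven luminescence change over 20 min at room temperature is the read-out.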

Test [8] is described as follows: NS1 protein of Zika virus - qHTS assay to identify small molecule inhibitors in human HEK 293 cells (AID 1347053). Note: series mostly up to about 46 µM; nearly all actives have a fitted effect of over 55% in size. In outline: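 Inhibition of NS1 expression was scored in HEK 293 cells given compound 1 h ahead of MR766 virus (MOI = 0.5). Following 24 h at 37 C, two anti-NS1 antibodies generated a TR-FRET signal, scaled between uninfected and infected controls.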

The target of test [9] is T1, Tyrosine-protein phosphatase non-receptor type substrate 1 (Homo sapiens) + Leukocyte surface antigen CD47 (Homo sapiens) (UniProt P78324+Q08722). Description: CD47-SIRPalpha protein protein interaction - HTRF assay qHTS validation (AID 1347058; active = well fitted curve in the direction sought with a large enough effect in the signal ratio, not every such curve was filed as active; the % refers to the signal ratio;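 note: recombinant soluble extracellular CD47 with His tag and biotinylated SIRPalpha domains; series mostly up to about 38 µM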). The method, boiled down:
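TR-FRET read (Ch1/Ch2 ratio) of soluble extracellular CD47 and Avi-biotinylated SIRPalpha domains in PBS pH 7.4 with 0.05% IGEPAL; 7-point compound titration. Sequential 30 min room-temperature steps; non-biotinylated SIRPalpha as control inhibitor.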

The target in test [10] is T1, Tyrosine-protein phosphatase non-receptor type substrate 1 (Homo sapiens) + Leukocyte surface antigen CD47 (Homo sapiens). Kind of test: CD47-SIRPalpha protein protein interaction - Alpha assay qHTS validation (AID 1347059).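 Note: bead proximity luminescence from CD47 binding SIRPalpha after compound preincubation with SIRPalpha.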 In outline:
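Binding is measured by AlphaScreen proximity: Ni-NTA acceptor beads capture His-CD47, streptavidin donor beads capture biotin-SIRPalpha. Each of three additions (SIRPalpha with compound, CD47, beads) incubates 30 min at room temperature protected from light.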

Test [11] concerns the target Parathyroid hormone/parathyroid hormone-related peptide receptor (Homo sapiens) (UniProt Q03431). Description: qHTS for PTHR1 Agonists: Optimization Screen against the NCGC LOPAC library (AID 1347079).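 Note: GloSensor cAMP luminescence in HEK-293 GP2 cells expressing human PTHR1 with IBMX.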 In outline: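 Agonist readout: GloSensor cAMP luminescence, read after 15 min at room temperature. HEK-293-derived GP2 line carries PTHR1; compounds tested as a titration for 1 hr at 37C in presence of IBMX. M-PTH (1-15) served as control.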

The nature of test [12]: qHTS of pediatric cancer cell lines to identify multiple opportunities for drug repurposing: Primary screen for TC32 cells (AID 1347089). Note: nearly all actives have a fitted effect of over 60% in size. Note: potency is the fitted concentration of half-maximal effect. The method, boiled down:
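Measured quantity: luminescence from CellTiter-Glo, reflecting metabolically active TC32 cells following 48 h of compound. Curves came straight from multi-point titrations, with 8 or 11 points in primary and 11 in confirmatory screening.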

A short description of test [13]: Identifying Small Molecule Inhibitors of Pancreatic Cancer Stem Cells (Panc1, Spheroid) (AID 1259359).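 Note: compound exposure lasted 48 h before reading.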 In outline:
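Spheroids grown 14 days in stem cell media on hydrogel-coated nonadherent plates; 2D lines seeded directly. Compounds added after 4 h attachment, 48 h at 37C, 5% CO2; CellTiter-Glo luminescence normalized to DMSO (no inhibition) and no-cell wells (full inhibition).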

The nature of test [14]: Identifying Small Molecule Inhibitors of Pancreatic Cancer Stem Cells (SN12C, Spheroid) (AID 1259360). Note: potency is the fitted concentration of half-maximal effect. The following applies: Potency: SN12C spheroid viability. The method, boiled down:
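After a 4 h attachment period, compounds were pinned into wells and cultures held 48 h under standard incubator conditions. Viability was then measured as CellTiter-Glo luminescence following 10 min at room temperature.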

Test [15] addresses T1, Tyrosine-protein phosphatase non-receptor type substrate 1 (Homo sapiens) + Leukocyte surface antigen CD47 (Homo sapiens). Kind of test: CD47-SIRPalpha protein protein interaction - LANCE assay qHTS validation (AID 1347057; active = well fitted curve in the direction sought with a large enough effect in the signal ratio, with a control signal flat, not every such curve was filed as active; the % refers to the signal ratio; note: series mostly up to about 38 µM). The method, boiled down:
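First, His-tagged CD47 and Eu-labelled anti-His antibody met the compound for 30 min; next, site-specifically biotinylated SIRPalpha was added for 30 min; finally streptavidin-APC was added before reading the TR-FRET ratio.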

A short description of test [16]: Identifying Small Molecule Inhibitors of Pancreatic Cancer Stem Cells (A278, Adherent) (AID 1259361). Note: nearly all actives have a fitted effect of over 35% in size. In outline:
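Cytotoxicity read by CellTiter-Glo luminescence after 48 h compound exposure at 37C; percent activity scaled between DMSO-treated cells and cell-free wells. Spheroid formats used cells pre-formed 14 days in stem cell media on hydrogel.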

Atrial natriuretic peptide receptor 1 (Homo sapiens), sequence (P16066 whole entry, looked up): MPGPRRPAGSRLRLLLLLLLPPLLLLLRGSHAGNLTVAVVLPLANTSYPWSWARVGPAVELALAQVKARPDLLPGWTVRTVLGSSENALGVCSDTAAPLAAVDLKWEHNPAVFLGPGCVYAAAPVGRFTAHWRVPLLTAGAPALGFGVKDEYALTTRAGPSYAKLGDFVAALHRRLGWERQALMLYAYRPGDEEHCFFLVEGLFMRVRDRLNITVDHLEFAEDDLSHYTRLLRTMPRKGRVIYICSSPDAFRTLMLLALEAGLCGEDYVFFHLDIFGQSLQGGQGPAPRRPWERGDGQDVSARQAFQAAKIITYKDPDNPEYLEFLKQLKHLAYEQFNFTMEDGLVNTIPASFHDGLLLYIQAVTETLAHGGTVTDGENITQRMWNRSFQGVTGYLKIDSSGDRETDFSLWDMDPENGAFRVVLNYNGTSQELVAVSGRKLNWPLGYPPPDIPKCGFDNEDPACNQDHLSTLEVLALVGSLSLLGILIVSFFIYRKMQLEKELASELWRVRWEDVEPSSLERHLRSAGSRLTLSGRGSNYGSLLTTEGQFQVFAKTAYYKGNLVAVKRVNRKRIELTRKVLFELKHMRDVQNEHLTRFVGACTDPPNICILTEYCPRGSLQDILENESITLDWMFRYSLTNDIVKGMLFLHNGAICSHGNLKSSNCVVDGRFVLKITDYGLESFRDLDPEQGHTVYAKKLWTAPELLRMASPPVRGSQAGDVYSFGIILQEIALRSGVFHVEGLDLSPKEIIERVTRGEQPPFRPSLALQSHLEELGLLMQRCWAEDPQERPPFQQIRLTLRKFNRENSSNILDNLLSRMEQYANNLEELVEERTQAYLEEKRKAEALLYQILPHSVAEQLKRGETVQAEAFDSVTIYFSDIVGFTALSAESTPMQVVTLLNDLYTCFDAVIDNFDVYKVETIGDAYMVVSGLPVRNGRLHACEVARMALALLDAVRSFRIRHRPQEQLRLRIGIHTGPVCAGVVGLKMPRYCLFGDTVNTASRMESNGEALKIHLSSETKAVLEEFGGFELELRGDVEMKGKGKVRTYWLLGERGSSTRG
Atrial natriuretic peptide receptor 2 (Homo sapiens), sequence (P20594 whole entry, looked up): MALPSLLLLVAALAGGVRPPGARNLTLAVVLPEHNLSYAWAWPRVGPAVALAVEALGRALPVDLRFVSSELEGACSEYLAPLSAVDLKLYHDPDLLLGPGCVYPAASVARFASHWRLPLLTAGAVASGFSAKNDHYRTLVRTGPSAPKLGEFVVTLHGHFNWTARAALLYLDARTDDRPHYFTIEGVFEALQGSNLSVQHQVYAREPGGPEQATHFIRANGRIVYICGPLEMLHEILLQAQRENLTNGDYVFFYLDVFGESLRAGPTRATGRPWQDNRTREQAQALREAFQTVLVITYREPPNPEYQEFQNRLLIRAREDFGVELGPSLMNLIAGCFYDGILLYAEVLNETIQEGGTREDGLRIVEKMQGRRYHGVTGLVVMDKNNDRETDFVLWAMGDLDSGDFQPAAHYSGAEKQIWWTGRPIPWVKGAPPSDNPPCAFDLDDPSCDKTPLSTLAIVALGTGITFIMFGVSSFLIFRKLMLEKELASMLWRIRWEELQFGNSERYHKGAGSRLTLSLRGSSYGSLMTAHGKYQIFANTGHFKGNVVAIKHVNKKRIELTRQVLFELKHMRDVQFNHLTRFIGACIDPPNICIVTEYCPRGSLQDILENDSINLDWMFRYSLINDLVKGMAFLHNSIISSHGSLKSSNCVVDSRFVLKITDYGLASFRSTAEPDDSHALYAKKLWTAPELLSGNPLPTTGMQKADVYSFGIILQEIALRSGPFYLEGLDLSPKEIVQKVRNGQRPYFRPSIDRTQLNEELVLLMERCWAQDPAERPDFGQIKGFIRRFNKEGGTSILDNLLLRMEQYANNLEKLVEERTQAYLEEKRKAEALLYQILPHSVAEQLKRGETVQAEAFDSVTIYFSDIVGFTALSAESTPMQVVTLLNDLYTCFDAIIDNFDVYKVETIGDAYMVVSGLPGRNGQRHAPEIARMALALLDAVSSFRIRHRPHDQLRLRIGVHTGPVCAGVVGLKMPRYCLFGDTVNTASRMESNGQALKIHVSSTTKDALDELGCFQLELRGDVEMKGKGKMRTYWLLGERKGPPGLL
T1 sequence (P78324 whole entry, looked up, the tested form may be a part): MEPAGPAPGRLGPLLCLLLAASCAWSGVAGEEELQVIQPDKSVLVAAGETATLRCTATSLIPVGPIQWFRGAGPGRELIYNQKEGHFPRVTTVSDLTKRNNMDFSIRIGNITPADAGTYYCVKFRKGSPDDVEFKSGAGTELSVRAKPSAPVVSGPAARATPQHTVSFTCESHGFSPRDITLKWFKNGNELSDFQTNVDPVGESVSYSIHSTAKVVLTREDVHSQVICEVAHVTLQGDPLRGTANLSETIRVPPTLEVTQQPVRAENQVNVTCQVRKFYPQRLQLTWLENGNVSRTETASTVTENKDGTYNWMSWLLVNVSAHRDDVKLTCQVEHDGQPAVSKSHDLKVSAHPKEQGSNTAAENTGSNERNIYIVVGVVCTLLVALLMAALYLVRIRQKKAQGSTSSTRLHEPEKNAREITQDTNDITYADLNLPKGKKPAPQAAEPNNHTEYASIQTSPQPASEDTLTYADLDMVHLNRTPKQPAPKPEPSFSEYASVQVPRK
T1 sequence (Q08722 whole entry, looked up, the tested form may be a part): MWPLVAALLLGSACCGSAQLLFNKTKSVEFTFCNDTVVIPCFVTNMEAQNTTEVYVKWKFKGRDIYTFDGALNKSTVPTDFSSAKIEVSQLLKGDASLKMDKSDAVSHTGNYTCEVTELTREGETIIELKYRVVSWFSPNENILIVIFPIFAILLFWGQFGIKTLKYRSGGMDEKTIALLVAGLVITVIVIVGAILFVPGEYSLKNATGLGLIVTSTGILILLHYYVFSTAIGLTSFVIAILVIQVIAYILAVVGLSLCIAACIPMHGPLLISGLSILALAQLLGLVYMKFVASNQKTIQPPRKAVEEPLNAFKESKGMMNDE
Parathyroid hormone/parathyroid hormone-related peptide receptor (Homo sapiens), sequence (Q03431 whole entry, looked up): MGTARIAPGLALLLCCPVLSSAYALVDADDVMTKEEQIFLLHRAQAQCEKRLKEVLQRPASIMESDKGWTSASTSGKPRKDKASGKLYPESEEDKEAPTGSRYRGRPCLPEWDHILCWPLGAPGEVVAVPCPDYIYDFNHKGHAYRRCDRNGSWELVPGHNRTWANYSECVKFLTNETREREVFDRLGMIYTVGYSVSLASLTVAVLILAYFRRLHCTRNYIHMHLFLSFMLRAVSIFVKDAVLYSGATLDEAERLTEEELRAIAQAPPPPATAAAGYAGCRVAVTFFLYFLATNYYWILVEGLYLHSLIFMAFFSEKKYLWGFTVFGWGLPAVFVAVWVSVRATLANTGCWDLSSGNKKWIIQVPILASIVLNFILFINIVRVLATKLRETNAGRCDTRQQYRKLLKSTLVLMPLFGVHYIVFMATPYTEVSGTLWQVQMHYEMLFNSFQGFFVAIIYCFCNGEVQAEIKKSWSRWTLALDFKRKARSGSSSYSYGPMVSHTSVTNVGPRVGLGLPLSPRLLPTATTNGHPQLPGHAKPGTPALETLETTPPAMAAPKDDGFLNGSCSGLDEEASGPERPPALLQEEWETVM

As to `O=C1CCc2cc(OCCCCc3nnnn3C3CCCCC3)ccc2N1`, the Potency result in test [1], in [2], in test [4], in test [7], in test [8] and in test [12] was “inactive” each time. Also, the result in test [3], in test [5], in test [6], in test [9], in test [10] and in test [11] was inactive.

Regarding `Cn1cnc([N+](=O)[O-])c1Sc1ncnc2nc[nH]c12`, the Potency in [1] is 3.32 µM (active); in test [4], 4.61 µM (active) and 2 µM (active) and 833 nM (active); in [12], 10.8 µM (active) and 10.5 µM (active) and 16.5 µM (active). In addition, the Potency entry in test [2], in test [7] and in test [8] was “inactive” in each case. For the same molecule, the result in test [3], in test [5], in test [6], in [10] and in test [11] was inactive.

In the case of `CCC(C)(C)C(=O)O[C@H]1C[C@@H](C)C=C2C=C[C@H](C)[C@H](CC[C@@H]3C[C@@H](O)CC(=O)O3)[C@H]21`, the Potency in test [1] was 3.72 µM (active); in test [4], 16.6 µM (active). In addition, the Potency entry in test [2], in test [13], in test [14] and in test [8] was “inactive” in each case. Moreover, in [3], the outcome was inactive.

Take `Nc1ccc(S(=O)(=O)Nc2ccnn2-c2ccccc2)cc1`: the Potency entry in [1], in [2], in test [4], in [7] and in test [8] was “inactive” each time. The outcome in [3], in test [5], in test [6], in [15], in [9] and in test [10] was inactive. For the same molecule, in [11], the molecule was classed as inactive.

As to `CC(C[N+](C)(C)C)OC(N)=O` (configuration not stated), the Potency result in [1], in [2], in test [4], in test [7], in [8] and in test [12] was “inactive” throughout. Further, the call in test [3], in test [5], in test [6], in test [9], in test [10] and in test [11] was inactive.

Turning to `Cc1cc2c(C(C)C)c(O)c(O)c(C=O)c2c(O)c1-c1c(C)cc2c(C(C)C)c(O)c(O)c(C=O)c2c1O`, the Potency is 18.7 µM (active) in [1] and 11.8 µM (active) in [4]. Besides, the Potency result in test [2] and in test [12] was “inactive” throughout. The result in test [3], in test [9] and in test [11] was inactive. Moreover, the IC50 (viability decrease) in test [16] is 26.4 µM (active).

Consider `NCCCC(N)(C(=O)O)C(F)F` (configuration not stated), for which the Potency result in [1], in test [2], in test [4], in test [7], in test [8] and in [12] was “inactive” throughout. In addition, the call in test [3], in test [5], in test [6], in test [9], in test [10] and in test [11] was inactive.

As for `O=C1CCC(N2C(=O)c3ccccc3C2=O)C(=O)N1` (configuration not stated), in test [1], the Potency was 0.0037 µM (active). The Potency entry in test [2], in test [4], in [7], in [8] and in [12] was “inactive” in each case. Also, the outcome in [3], in test [5], in test [6], in test [9], in test [10] and in test [11] was inactive.

Turning to `NC(N)=NC(=O)c1nc(Cl)c(N)nc1N`, the Potency result in [1], in [2], in test [7], in test [8] and in test [12] was “inactive” each time. Besides, the result in test [3], in test [5], in test [6], in test [10] and in [11] was inactive. The Potency in test [4] is 25.9 µM (active).

Turning to `C#Cc1cccc(Nc2ncnc3cc(OCCOC)c(OCCOC)cc23)c1`, the results for the Potency in [1], in test [2] and in [14] were 20.9 µM (active), 0.141 µM (active) and 16.6 µM (active), respectively. The result in test [3] was inactive. The Potency entry in test [8] was “inactive”.
